# Measured values reported in PubChem BioAssay (EPA / NIEHS).
# Records with an inconclusive call do not appear. Some structures have more than one record in an assay (separate samples or runs), and their calls can disagree. Calls of active or inactive are those of the source. How the source made its calls, unless noted: active means hit-call score of the fitted dose curve at least 0.9, where 1 is the maximum; inconclusive means response in the unintended direction; inactive means score below 0.9.
# Key:
# [1] = ATG_TGFb_CIS: Attagene CIS-FACTORIAL HepG2 Assay for human Transforming Growth Factor (TGF) (AID 2282967; active means hit-call score of the fitted dose curve at least 0.9, where 1 is the maximum; inactive means score below 0.9); conditions: HepG2 Attagene CIS TGFb reporter, mRNA transcription; actives raise or lower the signal
# Procedure, shortened: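 HepG2 cells transiently transfected with cis-promoter-driven multiplexed reporter units; 24 h compound exposure. Reporter mRNA measured by RT-PCR, 6-FAM labeling, HpaI digestion and capillary electrophoresis; bidirectional fit versus DMSO baseline.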
# [2] = biological target: X-box-binding protein 1 (Homo sapiens) (UniProt P17861); experiment: ATG_Xbp1_CIS: Attagene CIS-FACTORIAL HepG2 Assay for human X-box Binding Protein 1 (XBP1) (AID 2282972; active means hit-call score of the fitted dose curve at least 0.9, where 1 is the maximum; inactive means score below 0.9); conditions: HepG2 XBP1 cis-element reporter, Attagene multiplex; actives raise or lower the signal
# Procedure, shortened: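 HepG2 cells transiently transfected with cis-regulated multiple reporter transcription units; endogenous transcription factor activity measured 24 hours after chemical dosing. Reporter mRNA quantified by RT-PCR, 6-FAM primer extension, HpaI digestion and capillary electrophoresis; bidirectional fitting versus DMSO.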
# [3] = ATG_M_19_TRANS: Attagene TRANS-FACTORIAL HepG2 Assay for M19 Transcription Factor (Internal Marker) (AID 2282974); conditions: HepG2 Attagene TRANS-FACTORIAL M19 internal marker reporter
# Procedure, shortened: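 Cells: human HepG2, transiently transfected with multiplexed reporter transcription units. Exposure: 24 h. Detection: RT-PCR of reporter mRNA with capillary electrophoresis. Analysis: gain-of-signal vs DMSO.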
# [4] = ATG_Hpa5_TRANS: Attagene TRANS-FACTORIAL HepG2 Assay for human GAL4-Hpa5 Hepatocyte Transcription Factor Basal Promoter (AID 2282975); conditions: HepG2 Attagene GAL4-Hpa5 transcription reporter;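 further: hits are increases in reporter mRNA over DMSO baseline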
# Procedure, shortened: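 Basal-promoter GAL4 background control within the HepG2 trans-factorial panel of transiently transfected reporter units. Reporter mRNA is measured 24 h after dosing by RT-PCR and capillary electrophoresis, fitted for gain of signal versus DMSO.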
# [5] = ATG_GAL4_TRANS: Attagene TRANS-FACTORIAL HepG2 Assay for GAL4 (Internal Marker) (AID 2282976); conditions: HepG2 Attagene TRANS GAL4 internal marker reporter
# Procedure, shortened: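 Fluorescence from capillary electrophoresis of labelled RT-PCR products quantifies reporter mRNA induction after 24 h dosing of HepG2 cells carrying transfected GAL4-UAS reporter transcription units. Vehicle DMSO serves as baseline.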
# [6] = biological target: Oxysterols receptor LXR-alpha (Homo sapiens) (UniProt Q13133); experiment: ATG_LXRa_TRANS: Attagene TRANS-FACTORIAL HepG2 Assay for human Liver X Receptor alpha (LXRa) (AID 2282980); conditions: HepG2 Attagene TRANS reporter, LXRa transactivation
# Procedure, shortened: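 Transient HepG2 transfectants, 24 h dosing, RT-PCR/CE mRNA reporter quantitation; gain-of-signal vs DMSO.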
# [7] = biological target: Oxysterols receptor LXR-beta (Homo sapiens) (UniProt P55055); experiment: ATG_LXRb_TRANS: Attagene TRANS-FACTORIAL HepG2 Assay for human Liver X Receptor beta (LXRb) (AID 2282981); conditions: HepG2 Attagene TRANS GAL4-LXRb reporter, mRNA
# Procedure, shortened: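 Transient transfection HepG2 (multiplexed RTUs, GAL4-UAS); NR-Gal4 chimera; 24 h exposure; RNA → RT-PCR → 6-FAM primer extension → HpaI → CE; increase vs DMSO.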
# [8] = biological target: Hepatocyte nuclear factor 4-alpha (Homo sapiens) (UniProt P41235); experiment: ATG_HNF4a_TRANS: Attagene TRANS-FACTORIAL HepG2 Assay for human Hepatocyte Nuclear Factor 4 alpha (HNF4a) (AID 2282982); conditions: HepG2 HNF4a transactivation reporter, mRNA readout
# Procedure, shortened: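 Readout is fluorescent reporter-transcript fragments resolved by capillary electrophoresis after RT-PCR from HepG2 cells dosed for 24 h. Cells carried transfected GAL4-UAS reporter constructs measuring exogenous NR-GAL4 chimera activity; DMSO served as baseline.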
# [9] = ATG_M_32_TRANS: Attagene TRANS-FACTORIAL HepG2 Assay for M32 Transcription Factor (Internal Marker) (AID 2282984); conditions: HepG2 Attagene TRANS M32 internal marker reporter
# Procedure, shortened: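 Measures reporter mRNA induction in human HepG2 liver cells after 24 h chemical treatment. Transcripts from transiently transfected GAL4-UAS reporter units are amplified, fluorescently labelled and sized by capillary electrophoresis; gain of signal relative to DMSO.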
# [10] = biological target: Nuclear receptor subfamily 4 group A member 2 (Homo sapiens) (UniProt P43354); experiment: ATG_NURR1_TRANS: Attagene TRANS-FACTORIAL HepG2 Assay for human Nuclear Receptor Related Protein 1 (NURR1) (AID 2282985); conditions: HepG2 Attagene TRANS reporter, mRNA readout
# Procedure, shortened: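 Transient transfection of HepG2, human liver cells, with multiple GAL4-UAS reporter transcription units. Cells dosed 24 h, RNA isolated, reverse-transcribed, PCR-amplified, FAM-labelled, HpaI-digested, sized by capillary electrophoresis. DMSO served as negative control.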
# [11] = biological target: Transcriptional activator Myb (Homo sapiens) (UniProt P10242); experiment: ATG_Myb_CIS: Attagene CIS-FACTORIAL HepG2 Assay for human Myeloblastosis (Myb) Proto-Oncogene Transcription Factor (AID 2282986; active means hit-call score of the fitted dose curve at least 0.9, where 1 is the maximum; inactive means score below 0.9); conditions: HepG2 Attagene CIS-FACTORIAL Myb reporter transcription; actives raise or lower the signal
# Procedure, shortened: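 Steps: transfect HepG2 with cis-regulated reporter units; dose with chemical for 24 h; isolate RNA, reverse-transcribe, PCR-amplify and FAM-label reporter sequences; digest with HpaI; resolve by capillary electrophoresis. Activity fitted in both directions relative to DMSO.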
# [12] = biological target: Nuclear respiratory factor 1 (Homo sapiens) (UniProt Q16656); experiment: ATG_NRF1_CIS: Attagene CIS-FACTORIAL HepG2 Assay for human Nuclear Respiratory Factor 1 (NRF1) Orphan Gene (AID 2282987; active means hit-call score of the fitted dose curve at least 0.9, where 1 is the maximum; inactive means score below 0.9); conditions: HepG2 NRF1 cis-element reporter, Attagene multiplex; actives raise or lower the signal
# Procedure, shortened: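 Fluorescence intensity of labelled reporter cDNA fragments, resolved by capillary electrophoresis, served as readout for NRF1 cis-element activity. Transiently transfected HepG2 cells were dosed for 24 hours; activity in either direction was fitted against DMSO negative control.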
# [13] = ATG_VDRE_CIS: Attagene CIS-FACTORIAL HepG2 Assay for human Vitamin D Receptor Element (VDRE) (AID 2282968; active means hit-call score of the fitted dose curve at least 0.9, where 1 is the maximum; inactive means score below 0.9); conditions: HepG2 VDRE cis-reporter transcription, actives raise or lower the signal
# Procedure, shortened: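 Reporter mRNA induction, quantified by capillary electrophoresis of fluorescently labelled RT-PCR products, was read 24 h after dosing HepG2 cells carrying transiently transfected cis-regulated reporter units; gain or loss relative to DMSO.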
# [14] = biological target: Nuclear receptor subfamily 1 group I member 3 (Homo sapiens) (UniProt Q14994); experiment: ATG_CAR_TRANS: Attagene TRANS-FACTORIAL HepG2 Assay for human Constitutive Androstane Receptor (CAR) (AID 2282969); conditions: HepG2 Attagene TRANS-FACTORIAL CAR reporter;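 further: activators raise reporter mRNA above DMSO so AC50 marks induction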
# Procedure, shortened: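 Readout is reporter mRNA induction, quantified by fluorescent primer extension and capillary electrophoresis after RT-PCR. Cells were HepG2 transiently carrying chimeric NR-Gal4 constructs with GAL4-UAS reporters, treated for 24 h; activity scored upward from DMSO.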
# [15] = biological target: Steroid hormone receptor ERR1 (Homo sapiens) (UniProt P11474); experiment: ATG_ERRa_TRANS: Attagene TRANS-FACTORIAL HepG2 Assay for human Estrogen-Related Receptor alpha (ERRa) (AID 2282971); conditions: HepG2 Attagene TRANS reporter, ERRa transactivation
# Procedure, shortened: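 HepG2 cells were transiently transfected with multiple GAL4-UAS reporter units, then dosed with compound for 24 h. Total RNA was reverse-transcribed, reporter cDNA PCR-amplified and fluorescently labelled, and fragments resolved by capillary electrophoresis; induction was compared with DMSO.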
# [16] = biological target: Estrogen-related receptor gamma (Homo sapiens) (UniProt P62508); experiment: ATG_ERRg_TRANS: Attagene TRANS-FACTORIAL HepG2 Assay for human Estrogen-Related Receptor gamma (ERRg) (AID 2282977); conditions: HepG2 Attagene TRANS reporter, ERRg transactivation;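 further: hits increase reporter signal over DMSO so potencies reflect activators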
# Procedure, shortened: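 HepG2 cells transiently transfected with multiplexed GAL4-UAS reporter units driven by chimeric NR-Gal4 proteins; 24 h exposure. Reporter mRNA quantified by RT-PCR, fluorescent labelling, HpaI digestion and capillary electrophoresis; gain of signal vs DMSO.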
# [17] = biological target: Bile acid receptor (Homo sapiens) (UniProt Q96RI1); experiment: ATG_FXR_TRANS: Attagene TRANS-FACTORIAL HepG2 Assay for Farnesoid X Receptor (FXR) (AID 2282979); conditions: HepG2 Attagene TRANS FXR-GAL4 reporter transcription;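 further: hits raise reporter mRNA above DMSO so AC50 marks FXR activation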
# Procedure, shortened: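 Chimeric FXR-GAL4 activity in transiently transfected human HepG2 liver cells is scored as induction of reporter mRNA after 24 h of dosing. Detection uses RT-PCR with fluorescent labelling and capillary electrophoresis, with DMSO serving as baseline.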
# [18] = biological target: Glucocorticoid receptor (Homo sapiens) (UniProt P04150); experiment: ATG_GR_TRANS: Attagene TRANS-FACTORIAL HepG2 Assay for human Glucocorticoid Receptor (GR) (AID 2282978); conditions: HepG2 Attagene TRANS GR reporter, mRNA transcription;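 further: activators score as hits since higher reporter transcript over DMSO is fitted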
# Procedure, shortened: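 In this trans-factorial format, exogenous NR-GAL4 chimeric proteins in transfected HepG2 cells regulate GAL4-UAS reporter transcription. After 24 h treatment, reporter mRNA induction relative to DMSO is read by RT-PCR and capillary electrophoresis.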
# Sequence of Nuclear receptor subfamily 1 group I member 3 (Homo sapiens) (Q14994 whole entry, looked up, the tested form may be a part): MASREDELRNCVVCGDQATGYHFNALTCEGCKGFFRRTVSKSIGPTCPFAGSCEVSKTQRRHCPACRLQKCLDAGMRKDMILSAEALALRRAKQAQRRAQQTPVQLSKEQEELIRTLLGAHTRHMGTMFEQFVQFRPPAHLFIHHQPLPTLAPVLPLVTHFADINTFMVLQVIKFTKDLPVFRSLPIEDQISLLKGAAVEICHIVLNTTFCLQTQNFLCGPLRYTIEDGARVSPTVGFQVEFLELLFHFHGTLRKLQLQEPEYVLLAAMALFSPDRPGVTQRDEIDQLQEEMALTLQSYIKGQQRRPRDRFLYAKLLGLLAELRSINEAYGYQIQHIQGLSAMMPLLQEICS
# Sequence of Glucocorticoid receptor (Homo sapiens) (P04150 whole entry, looked up, the tested form may be a part): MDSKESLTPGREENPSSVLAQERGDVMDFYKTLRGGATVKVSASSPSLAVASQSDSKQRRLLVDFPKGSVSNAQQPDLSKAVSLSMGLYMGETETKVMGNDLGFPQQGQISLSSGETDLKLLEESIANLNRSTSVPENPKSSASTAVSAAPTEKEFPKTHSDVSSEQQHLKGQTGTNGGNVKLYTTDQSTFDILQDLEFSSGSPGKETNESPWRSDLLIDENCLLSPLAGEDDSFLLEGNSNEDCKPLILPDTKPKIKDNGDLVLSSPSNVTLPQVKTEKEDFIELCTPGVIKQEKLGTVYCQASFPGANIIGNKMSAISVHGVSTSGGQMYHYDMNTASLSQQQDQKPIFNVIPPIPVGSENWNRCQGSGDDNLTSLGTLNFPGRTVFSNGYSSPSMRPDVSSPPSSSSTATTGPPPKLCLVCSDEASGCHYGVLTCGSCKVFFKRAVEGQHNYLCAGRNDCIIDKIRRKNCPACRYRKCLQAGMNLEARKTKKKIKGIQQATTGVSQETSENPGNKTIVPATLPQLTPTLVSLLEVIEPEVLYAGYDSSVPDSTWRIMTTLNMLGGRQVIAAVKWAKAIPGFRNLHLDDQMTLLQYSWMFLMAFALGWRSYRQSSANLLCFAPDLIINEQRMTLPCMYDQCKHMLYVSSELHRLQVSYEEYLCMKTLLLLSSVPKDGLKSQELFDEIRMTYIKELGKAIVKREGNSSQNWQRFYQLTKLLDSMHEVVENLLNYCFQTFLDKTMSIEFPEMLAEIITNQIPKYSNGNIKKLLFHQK
# Sequence of Nuclear receptor subfamily 4 group A member 2 (Homo sapiens) (P43354 whole entry, looked up, the tested form may be a part): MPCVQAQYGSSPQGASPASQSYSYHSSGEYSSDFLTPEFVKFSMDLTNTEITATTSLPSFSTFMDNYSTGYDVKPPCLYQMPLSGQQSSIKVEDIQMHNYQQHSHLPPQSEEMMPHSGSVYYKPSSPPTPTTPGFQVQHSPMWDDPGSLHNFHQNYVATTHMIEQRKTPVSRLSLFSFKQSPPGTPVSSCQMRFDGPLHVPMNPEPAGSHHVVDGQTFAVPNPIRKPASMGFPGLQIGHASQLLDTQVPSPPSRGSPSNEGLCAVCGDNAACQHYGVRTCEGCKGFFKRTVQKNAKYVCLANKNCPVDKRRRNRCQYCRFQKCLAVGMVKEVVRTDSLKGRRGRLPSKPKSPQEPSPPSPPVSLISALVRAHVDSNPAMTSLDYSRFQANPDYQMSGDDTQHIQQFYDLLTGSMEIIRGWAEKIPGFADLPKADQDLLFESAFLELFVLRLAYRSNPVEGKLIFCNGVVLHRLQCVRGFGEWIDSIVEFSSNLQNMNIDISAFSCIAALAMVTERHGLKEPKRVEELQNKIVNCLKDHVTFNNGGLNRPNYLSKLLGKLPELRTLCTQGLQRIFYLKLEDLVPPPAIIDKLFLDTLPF
# Sequence of Oxysterols receptor LXR-alpha (Homo sapiens) (Q13133 whole entry, looked up): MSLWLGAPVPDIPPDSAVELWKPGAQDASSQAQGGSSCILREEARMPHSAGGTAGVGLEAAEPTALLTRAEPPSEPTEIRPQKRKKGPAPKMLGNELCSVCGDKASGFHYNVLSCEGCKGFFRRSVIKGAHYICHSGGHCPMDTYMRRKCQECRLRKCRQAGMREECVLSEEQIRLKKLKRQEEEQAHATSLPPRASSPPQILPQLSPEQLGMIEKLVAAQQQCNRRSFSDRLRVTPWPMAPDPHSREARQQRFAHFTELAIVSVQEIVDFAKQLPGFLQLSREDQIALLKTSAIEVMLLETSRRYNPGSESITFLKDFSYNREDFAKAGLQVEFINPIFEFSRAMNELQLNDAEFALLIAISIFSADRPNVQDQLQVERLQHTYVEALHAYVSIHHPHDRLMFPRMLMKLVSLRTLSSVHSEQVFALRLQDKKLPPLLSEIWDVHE
# Sequence of Hepatocyte nuclear factor 4-alpha (Homo sapiens) (P41235 whole entry, looked up, the tested form may be a part): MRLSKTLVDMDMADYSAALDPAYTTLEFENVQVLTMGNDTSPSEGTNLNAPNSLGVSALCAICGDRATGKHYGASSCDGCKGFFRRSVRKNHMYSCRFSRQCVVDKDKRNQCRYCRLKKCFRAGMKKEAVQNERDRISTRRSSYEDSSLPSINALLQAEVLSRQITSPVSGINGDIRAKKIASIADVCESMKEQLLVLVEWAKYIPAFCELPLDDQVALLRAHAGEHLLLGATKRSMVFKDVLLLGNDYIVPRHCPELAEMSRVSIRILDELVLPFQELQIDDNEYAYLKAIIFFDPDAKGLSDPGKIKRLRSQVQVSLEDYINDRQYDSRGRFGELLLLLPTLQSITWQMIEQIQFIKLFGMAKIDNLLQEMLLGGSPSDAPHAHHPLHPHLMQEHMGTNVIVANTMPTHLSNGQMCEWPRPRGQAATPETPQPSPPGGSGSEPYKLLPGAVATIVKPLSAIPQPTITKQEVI
# Sequence of Nuclear respiratory factor 1 (Homo sapiens) (Q16656 whole entry, looked up, the tested form may be a part): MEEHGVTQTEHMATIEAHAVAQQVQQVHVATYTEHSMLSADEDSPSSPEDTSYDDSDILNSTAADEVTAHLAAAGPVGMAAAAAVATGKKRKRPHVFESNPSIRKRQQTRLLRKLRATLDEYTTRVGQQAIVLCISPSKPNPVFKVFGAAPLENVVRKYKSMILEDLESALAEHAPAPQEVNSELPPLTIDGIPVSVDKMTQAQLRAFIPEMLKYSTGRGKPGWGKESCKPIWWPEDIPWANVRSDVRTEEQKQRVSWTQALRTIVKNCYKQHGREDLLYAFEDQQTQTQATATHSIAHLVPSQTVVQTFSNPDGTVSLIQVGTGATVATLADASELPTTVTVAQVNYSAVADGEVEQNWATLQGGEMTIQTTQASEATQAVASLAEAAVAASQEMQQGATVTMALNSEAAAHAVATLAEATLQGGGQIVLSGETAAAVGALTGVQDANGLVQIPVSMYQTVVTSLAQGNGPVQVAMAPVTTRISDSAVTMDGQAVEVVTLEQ
# Sequence of Bile acid receptor (Homo sapiens) (Q96RI1 whole entry, looked up, the tested form may be a part): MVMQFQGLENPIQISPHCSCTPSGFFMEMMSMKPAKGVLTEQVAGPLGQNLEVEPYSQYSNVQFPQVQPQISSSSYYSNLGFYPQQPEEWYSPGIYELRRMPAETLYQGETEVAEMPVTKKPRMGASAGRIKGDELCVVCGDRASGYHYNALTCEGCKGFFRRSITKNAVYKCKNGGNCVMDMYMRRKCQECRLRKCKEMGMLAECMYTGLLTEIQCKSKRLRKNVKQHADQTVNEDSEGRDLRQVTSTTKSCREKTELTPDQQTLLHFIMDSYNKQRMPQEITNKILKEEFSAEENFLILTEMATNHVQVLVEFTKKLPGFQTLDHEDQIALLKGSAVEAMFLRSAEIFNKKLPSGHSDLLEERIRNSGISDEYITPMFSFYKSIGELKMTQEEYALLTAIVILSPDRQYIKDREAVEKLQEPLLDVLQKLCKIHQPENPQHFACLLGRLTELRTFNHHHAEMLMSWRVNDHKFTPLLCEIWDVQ
# Sequence of Steroid hormone receptor ERR1 (Homo sapiens) (P11474 whole entry, looked up, the tested form may be a part): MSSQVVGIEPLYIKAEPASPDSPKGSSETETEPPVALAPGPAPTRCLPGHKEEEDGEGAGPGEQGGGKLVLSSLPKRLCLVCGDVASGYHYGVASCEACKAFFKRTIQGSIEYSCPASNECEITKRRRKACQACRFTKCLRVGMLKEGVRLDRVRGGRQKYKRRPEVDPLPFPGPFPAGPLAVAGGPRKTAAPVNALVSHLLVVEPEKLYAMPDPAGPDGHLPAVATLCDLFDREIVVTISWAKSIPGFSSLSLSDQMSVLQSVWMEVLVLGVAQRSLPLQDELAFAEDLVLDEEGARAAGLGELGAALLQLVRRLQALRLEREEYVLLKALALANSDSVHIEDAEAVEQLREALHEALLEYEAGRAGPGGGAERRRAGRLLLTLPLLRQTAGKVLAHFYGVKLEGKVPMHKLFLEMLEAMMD
# Sequence of X-box-binding protein 1 (Homo sapiens) (P17861 whole entry, looked up): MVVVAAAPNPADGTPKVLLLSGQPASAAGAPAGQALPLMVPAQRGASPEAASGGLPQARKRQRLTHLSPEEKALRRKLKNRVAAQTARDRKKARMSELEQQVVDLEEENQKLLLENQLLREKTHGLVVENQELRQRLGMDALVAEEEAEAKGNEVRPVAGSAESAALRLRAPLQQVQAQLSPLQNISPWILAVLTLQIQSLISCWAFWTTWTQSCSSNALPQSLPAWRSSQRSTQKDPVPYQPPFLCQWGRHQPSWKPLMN
# Sequence of Transcriptional activator Myb (Homo sapiens) (P10242 whole entry, looked up): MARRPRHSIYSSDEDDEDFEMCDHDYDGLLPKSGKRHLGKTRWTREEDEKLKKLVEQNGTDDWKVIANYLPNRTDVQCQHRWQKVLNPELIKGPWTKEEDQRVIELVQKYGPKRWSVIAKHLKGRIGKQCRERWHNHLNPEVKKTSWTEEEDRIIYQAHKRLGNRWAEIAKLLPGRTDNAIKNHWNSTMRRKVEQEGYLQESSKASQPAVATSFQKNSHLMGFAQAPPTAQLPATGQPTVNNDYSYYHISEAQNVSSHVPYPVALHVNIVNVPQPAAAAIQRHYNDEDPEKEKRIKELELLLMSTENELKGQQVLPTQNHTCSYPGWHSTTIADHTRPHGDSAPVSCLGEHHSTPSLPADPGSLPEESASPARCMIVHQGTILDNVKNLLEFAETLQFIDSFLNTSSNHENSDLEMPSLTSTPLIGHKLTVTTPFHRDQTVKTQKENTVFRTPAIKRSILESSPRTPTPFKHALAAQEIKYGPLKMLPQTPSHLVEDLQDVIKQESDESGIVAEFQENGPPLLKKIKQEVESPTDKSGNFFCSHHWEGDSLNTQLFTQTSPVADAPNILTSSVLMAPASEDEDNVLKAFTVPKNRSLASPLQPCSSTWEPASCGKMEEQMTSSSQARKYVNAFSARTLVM
compound,measurement,setting,value
CN(C)[C@@H]1C(=O)C(C(N)=O)=C(O)[C@@]2(O)C(=O)C3=C(O)c4c(O)cccc4[C@@](C)(O)[C@H]3[C@H](O)[C@@H]12,outcome,[1],inactive
same,outcome,[2],inactive
same,outcome,[3],inactive
same,outcome,[4],inactive
same,outcome,[5],inactive
same,outcome,[6],inactive
same,outcome,[7],inactive
same,outcome,[8],inactive
same,outcome,[9],inactive
same,outcome,[10],inactive
same,outcome,[11],inactive
same,outcome,[12],inactive
CC(COc1ccc(Oc2ccccc2)cc1)Oc1ccccn1 (stereo unspecified),outcome,[1],inactive
same,AC50,[13],16 µM (active)
same,outcome,[14],inactive
same,outcome,[15],inactive
same,outcome,[2],inactive
same,outcome,[16],inactive
same,outcome,[6],inactive
same,outcome,[7],inactive
same,outcome,[8],inactive
same,outcome,[9],inactive
same,outcome,[10],inactive
same,outcome,[11],inactive
same,outcome,[12],inactive
CSc1nc(NC(C)C)nc(NC(C)C)n1,outcome,[1],inactive
same,AC50,[13],10.3 µM (active)
same,outcome,[14],inactive
same,outcome,[15],inactive
same,outcome,[2],inactive
same,outcome,[3],inactive
same,outcome,[4],inactive
same,outcome,[6],inactive
same,outcome,[7],inactive
same,outcome,[9],inactive
same,outcome,[10],inactive
same,outcome,[11],inactive
same,outcome,[12],inactive
CNC(=O)ON=C(SC)C(=O)N(C)C,outcome,[1],inactive
same,outcome,[13],inactive
same,outcome,[14],inactive
same,outcome,[15],inactive
same,AC50,[2],40.5 µM (active)
same,outcome,[3],inactive
same,outcome,[16],inactive
same,outcome,[7],inactive
same,outcome,[8],inactive
same,outcome,[11],inactive
same,outcome,[12],inactive
CCC(CC)Nc1c([N+](=O)[O-])cc(C)c(C)c1[N+](=O)[O-],AC50,[13],15.3 µM (active)
same,outcome,[14],inactive
same,outcome,[15],inactive
same,outcome,[2],inactive
same,outcome,[3],inactive
same,outcome,[4],inactive
same,outcome,[17],inactive
same,outcome,[7],inactive
same,outcome,[9],inactive
same,outcome,[10],inactive
same,outcome,[11],inactive
same,outcome,[12],inactive
CNC(=O)Oc1cccc2c1OC(C)(C)O2,outcome,[1],inactive
same,AC50,[13],50 µM (active)
same,AC50,[2],33.2 µM (active)
same,outcome,[4],inactive
same,outcome,[17],inactive
same,outcome,[6],inactive
same,outcome,[7],inactive
same,outcome,[9],inactive
same,outcome,[11],inactive
same,outcome,[12],inactive
CCCSP(=O)(OCC)SCCC,outcome,[1],inactive
same,AC50,[13],50 µM (active)
same,outcome,[14],inactive
same,outcome,[2],inactive
same,outcome,[3],inactive
same,outcome,[4],inactive
same,outcome,[18],inactive
same,outcome,[17],inactive
same,outcome,[6],inactive
same,outcome,[7],inactive
same,outcome,[10],inactive
same,outcome,[11],inactive
same,outcome,[12],inactive
O=[N+]([O-])c1cc(C(F)(F)F)c(Cl)c([N+](=O)[O-])c1Nc1ncc(C(F)(F)F)cc1Cl,AC50,[1],2.2 µM (active)
same,outcome,[1],inactive
same,outcome,[13],inactive
same,outcome,[14],inactive
same,outcome,[2],inactive
same,outcome,[3],inactive
same,outcome,[4],inactive
same,outcome,[5],inactive
same,outcome,[18],inactive
same,outcome,[6],inactive
same,outcome,[7],inactive
same,outcome,[8],inactive
same,outcome,[9],inactive
same,outcome,[10],inactive
same,outcome,[11],inactive
same,AC50,[12],21.5 µM (active)
same,outcome,[12],inactive
